Screens: PubChem, National Center for Advancing Translational Sciences (NCATS)
Shown are actives, neighbours in structure and some others; about 19% of the full set was active somewhere.
DT40 TDP1 no CPT = qHTS for Inhibitors of human tyrosyl-DNA phosphodiesterase 1 (TDP1): qHTS in cells in absence of CPT. AID 686978, 2013. 15% of 420,000 active. DT40 Tdp1-/- hTDP1 cells, no CPT, ATP luminescence, 48 h. Potency, µM (series often up to 46.2 µM), for the others: at the top dose activity change, negative = growth inhibition, hits mostly inhibitors; also: potency is read from the fitted curve at half-maximal effect; nearly all actives have a fitted effect of over 55% in size
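Camptothecin absent (DMSO only). Human TDP1-complemented DT40 knockout cells, 400 cells/well, 37 °C for minimum 48 hr; ATP measured via CellTiter-Glo, 30 min dark incubation, luminescence.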
HT1080-NT tox = kills 2HG-producing HT-1080-NT fibrosarcoma cells | Potency, µM (highest dose often 46.1 µM), for the others: at the top dose activity, negative = less viability, hits mostly cytotoxic | AID 686970 | HT-1080-NT fibrosarcoma viability, CellTiter-Glo ATP luminescence, 48 h | 1.6% of 360,000 active;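 also: NT is the 2HG producing partner of a matched IDH1 knockdown line; potency is read from the fitted curve at half-maximal effect; 0% = DMSO-treated cells and -100% = media-only wells without cells; nearly all actives have a fitted effect of over 55% in size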
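Read-out is CellTiter-Glo luminescence after 10 minutes at room temperature, following 48 hours' compound treatment of HT-1080-NT cells (750 cells/well, RPMI, 5% FBS, 37 degrees C).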
HT1080 IDH1KD tx = toxicity to HT-1080 IDH1 knockdown cells (counter line) | AID 686971 | 2% of 360,000 active | Potency, µM (highest dose often 46.1 µM), without a hit: top-dose activity, negative = toxicity, most hits filed as cytotoxic | HT-1080 IDH1 knockdown viability, ATP luminescence, 48 h;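 also: potency is read from the fitted curve at half-maximal effect; 0% = DMSO wells and -100% = cell-free medium wells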
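Luminescent ATP read-out (CellTiter-Glo, 10 min at room temperature) after 48 h compound exposure at 37 °C gave viability of IDH1-knockdown HT-1080 cells. Activity was normalised to DMSO and cell-free wells, then fitted as concentration-response curves.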
ELG1 DNA repair = ELG1-dependent DNA repair inhibition | 2.3% of 330,000 active | AID 504467 | Potency, µM (highest dose often 46.1 µM), for inactives: top-dose activity change, negative = inhibition, most hits filed as inhibitors | HEK293T ELG1-luciferase reporter, luminescence, 16 h; DNA damage induced by 5-fluorouridine; also: potency is read from the fitted curve at half-maximal effect; nearly all actives have a fitted effect of over 55% in size
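In this reporter screen, reduction of luminescence relative to DMSO vehicle indicated activity. Compounds and 5-fluorouridine were added together to 2,000 cells per well, incubated for 16 hr at 37 °C, then developed with ONE-Glo.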
DT40 TDP1 CPT = growth inhibition of DT40 Tdp1-/-;hTDP1 cells with camptothecin (screen for TDP1 inhibitors) | 12% of 420,000 active | AID 686979 | Potency, µM (top dose mostly 46.2 µM), for the others: at the highest dose activity change, negative = growth inhibition, hits mostly inhibitors | chicken DT40 Tdp1-/-;hTDP1 cells + 20 nM CPT, ATP luminescence, 48 h; also: potency is read from the fitted curve at half-maximal effect; nearly all actives have a fitted effect of over 55% in size
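Chicken DT40 Tdp1-/- cells stably complemented with human TDP1 were seeded at 400 cells/well in medium containing 20 nM camptothecin, exposed to pin-transferred compounds, and grown at 37 °C for at least 48 hr. Viability was read as ATP luminescence.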
IL-1B inflam inh = blocks inflammasome-driven IL-1 beta release; THP-1 LPS/ATP IL-1B secretion, AlphaLISA, 16 h; stronger effect = lower value; activity change, % at 57.5 µM; 4.7% of 360,000 active; AID 743279; in the data active = activity change below about -50%; inconclusive = mostly about -30% to -49%
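Secreted IL-1B measured by AlphaLISA bead assay after 16 h compound exposure of THP-1 cells; compounds (final up to 57.5 uM) added 1 h before LPS (250 ng/mL) and ATP (1.25 mM) stimulation; lower signal means less secretion.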
Starred values were filed as active, the others as inactive; ? = inconclusive; · = not tested or not shown; [ ] = remark or other dose. Unless noted, calls follow the shape of the dose curve; as a rule, active = well fitted curve in the direction sought with a large enough effect; inconclusive = small, poorly fitted or top-dose-only effect, or another doubt; inactive = no such curve, though single readings can be large; an effect the other way counts as inactive or inconclusive. Unless noted, % is scaled to controls: 0 for no effect and ±100 for the full control effect.

SMILES | DT40 TDP1 no CPT | HT1080-NT tox | HT1080 IDH1KD tx | ELG1 DNA repair | DT40 TDP1 CPT | IL-1B inflam inh
OC(CNCC(c1ccc(Cl)cc1Cl)c1c[nH]c2ccccc12)c1ccccc1 (centres undefined) | 13µM* | 20.6µM* | 7.31µM* | ? | ? | -103.4*
O=C(NCCN1CCOCC1)c1ccc(NS(=O)(=O)c2cccc([N+](=O)[O-])c2)cc1 | 16.9% | -0.3% | -2.5% | 2.7% | -2.2% | 1.8
CN(C)c1ncnc2ccc(-c3cccnc3)cc12 | 23.1µM* | · | · | · | 11.6µM* | ·
Cc1ccc(CN2CC(C(=O)N(CC(C)C)c3c(N)n(Cc4ccccc4)c(=O)[nH]c3=O)CC2=O)cc1 (centres undefined) | 3.7% | -0.9% | 0.1% | · | -2.1% | -9.2
O=C(CSc1nnc(C2CC2)n1Cc1ccccc1)N1CCNC1=O | 2.7% | 6.6% | 3.2% | 11.9% | 3.5% | 9.0
COc1cccc(C2=Nc3cccc4cccc(c34)N2)c1 | ? | -1.3% | -0.2% | -0.8% | ? | 0.7
CCc1c(C#N)c(SCc2c(C)noc2C)nc2c1C(=O)CC(C)(C)C2 | ? | -27.5% | -12.2% | ? | 25.9µM* | 9.2
CNC(=O)COC(=O)/C=C/c1nc2ccccc2s1 | ? | -2.9% | -6.9% | ? | 2.5% | -29.3
O=C(COC(=O)c1ccccc1O)Nc1cccc(S(=O)(=O)N2CCCC2)c1 | 2.7% | 1.0%[9.24 µM] | 1.4% | -7.1% | -26.2% | 6.3
CCNS(=O)(=O)c1ccc(CCC(=O)N2CCN(c3cccc(Cl)c3)CC2)cc1 | 23.1µM* | 3.5% | -17.1% | ? | ? | -51.4*
CCOC(=O)CN1C(=O)N[C@@H](CCc2ccccc2)C(C(C)=O)=C1C | -18.2% | 0.0% | 2.2% | · | -2.1% | 23.3
COc1ccc(NC(=O)c2cc(C)nc3c2c(C)nn3-c2cccc(Cl)c2C)c(OC)c1 | -25.1% | · | · | · | -16.4% | ·
Cc1ccc2ccccc2n1 | 5.2% | · | · | · | 4.5% | ·
CN1CCN(CCCNC(=O)c2ccc(/C=C3\Sc4ccccc4N(Cc4ccccc4F)C3=O)cc2)CC1 | ? | 23.1µM* | ? | -8.8% | ? | -13.2
CC(=NNC(N)=S)c1ccc2cc3c(cc2c1)OCO3 | 10.3µM* | -10.2% | -23.8% | · | 23.1µM* | ?
Cc1cc(C)c2c(CN3CCCCC3)cc(=O)oc2c1 | -19.2% | 16.4% | 14.1% | 8.6% | 3.9% | 0.5
OC(c1ccccc1)c1nc2ccccc2s1 (centres undefined) | ? | -3.6% | -1.7% | 11.0% | 23.1µM* | 4.3
CCC(C)(C)C1CCc2[nH]nc(C(=O)NCc3ccc(Cl)cc3)c2C1 (centres undefined) | ? | 13.9% | 17.8% | 12.5% | ? | -25.7
CCCN(CCC)CCNC(=O)Cn1cnc2sc(C)c(S(=O)(=O)N3CCN(c4ccccc4OC)CC3)c2c1=O | 14.6µM* | · | · | · | ? | ·
COc1ccc(C(=O)NCC(c2cccnc2)N2CCc3ccccc32)cc1OC (centres undefined) | 20.6µM* | · | · | · | 14.6µM* | ·
CCCCN(CC)CCNC(=O)c1cc2c(=O)n(C)c3ccccc3c2s1 | 23.1µM* | ? | ? | ? | ? | -86.2*
O=C(Nc1ccc(S(=O)(=O)N2CCCC2)cc1)c1cnccn1 | ? | 27.2% | 5.5% | -0.4% | -20.1% | 7.7
Nc1ccccc1-n1c(=O)n(Cc2ccccc2F)c(=O)c2[nH]cnc21 | 20.6µM* | -0.9% | -0.2% | 21.2% | ? | -5.8
